Out of some 5,500 compounds screened, about 2,000 (36%) were called active. Not shown: some 18% with an inconclusive outcome. Rule as the data show it: active = normalized growth mostly below about 0.91 (no sharp cut-off); inconclusive = no clear call, values can overlap the other calls; inactive = mostly above about 0.92. This is one part of the list.
Assay: chemical genetic growth profiling, strain panel (AID 1159580);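 also: tested at 20 µM; growth read once vehicle control cultures reached saturation at 30 °C; 1 = growth at the plate median or of vehicle wells; lower values mean less growth of the strain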
Conditions: growth OD
[1] = S. cerevisiae deletion strains, locus YCL061C, strain MRC1, stronger effect = lower value
[2] = S. cerevisiae deletion strains, locus YHR030C, strain SLT2, stronger effect = lower value
[3] = S. cerevisiae deletion strains, locus YJL187C, strain SWE1, stronger effect = lower value
[4] = S. cerevisiae deletion strains, locus YAL013W, strain DEP1, stronger effect = lower value
[5] = S. cerevisiae deletion strains, locus YDR150W, strain NUM1, stronger effect = lower value
[6] = S. cerevisiae deletion strains, locus YGR078C, strain PAC10, stronger effect = lower value
[7] = S. cerevisiae deletion strains, locus YJR075W, strain HOC1, stronger effect = lower value
[8] = S. cerevisiae deletion strains, locus YMR263W, strain SAP30, stronger effect = lower value
[9] = S. cerevisiae deletion strains, locus YMR307W, strain GAS1, stronger effect = lower value
[10] = S. cerevisiae deletion strains, locus YNL322C, strain KRE1, stronger effect = lower value
[11] = S. cerevisiae deletion strains, locus YPL055C, strain LGE1, stronger effect = lower value
[12] = S. cerevisiae deletion strains, locus YPL241C, strain CIN2, stronger effect = lower value
[13] = S. cerevisiae deletion strains, locus YAL040C, strain CLN3, stronger effect = lower value
[14] = S. cerevisiae deletion strains, locus YCL061C, strain MRC1 (second series), stronger effect = lower value
[15] = S. cerevisiae deletion strains, locus YDR363W, strain ESC2, stronger effect = lower value
[16] = S. cerevisiae deletion strains, locus YER002W, strain NOP16, stronger effect = lower value
[17] = S. cerevisiae deletion strains, locus YNL175C, strain NOP13, stronger effect = lower value
[18] = S. cerevisiae deletion strains, locus YNL197C, strain WHI3, stronger effect = lower value
[19] = S. cerevisiae deletion strains, locus YNL224C, strain SQS1, stronger effect = lower value
[20] = S. cerevisiae deletion strains, locus YOR083W, strain WHI5 (second series), stronger effect = lower value

Measured: normalized growth

COc1cc(C(=O)NCCCCCC(=O)O)cc(OC)c1OC
inactive: S. cerevisiae deletion strains, locus YAL021C, strain ccr4, stronger effect = lower value 0.976 | S. cerevisiae deletion strains, locus YAL026C, strain drs2, stronger effect = lower value 0.981 | S. cerevisiae deletion strains, locus YAL030W, strain snc1, stronger effect = lower value 0.959 | S. cerevisiae deletion strains, locus YBL061C, strain skt5, stronger effect = lower value 0.973 | S. cerevisiae deletion strains, locus YBR009C, strain hhf1, stronger effect = lower value 0.977 | S. cerevisiae deletion strains, locus YBR023C, strain chs3, stronger effect = lower value 0.986 | S. cerevisiae deletion strains, locus YBR171W, strain sec66, stronger effect = lower value 0.97 | S. cerevisiae deletion strains, locus YBR231C, strain swc5, stronger effect = lower value 0.978 | S. cerevisiae deletion strains, locus YBR279W, strain paf1, stronger effect = lower value 0.979 | S. cerevisiae deletion strains, locus YCL011C, strain gbp2, stronger effect = lower value 0.977 | S. cerevisiae deletion strains, locus YCL016C, strain dcc1, stronger effect = lower value 0.982 | [1] 0.995 | S. cerevisiae deletion strains, locus YCL069W, strain vba3, stronger effect = lower value 0.984 | S. cerevisiae deletion strains, locus YCR088W, strain abp1, stronger effect = lower value 0.986 | S. cerevisiae deletion strains, locus YDL005C, strain med2, stronger effect = lower value 0.973 | S. cerevisiae deletion strains, locus YDL040C, strain nat1, stronger effect = lower value 0.981 | S. cerevisiae deletion strains, locus YDR001C, strain nth1, stronger effect = lower value 0.969 | S. cerevisiae deletion strains, locus YDR069C, strain doa4, stronger effect = lower value 0.973 | S. cerevisiae deletion strains, locus YDR137W, strain rgp1, stronger effect = lower value 0.975 | S. cerevisiae deletion strains, locus YDR159W, strain sac3, stronger effect = lower value 0.966 | S. cerevisiae deletion strains, locus YDR195W, strain ref2 0.966 | S. cerevisiae deletion strains, locus YDR297W, strain sur2, stronger effect = lower value 0.962 | S. cerevisiae deletion strains, locus YDR334W, strain swr1, stronger effect = lower value 0.935 | S. cerevisiae deletion strains, locus YDR335W, strain msn5, stronger effect = lower value 0.975 | S. cerevisiae deletion strains, locus YDR392W, strain spt3, stronger effect = lower value 0.983 | S. cerevisiae deletion strains, locus YEL003W, strain gim4, stronger effect = lower value 0.98 | S. cerevisiae deletion strains, locus YEL037C, strain rad23, stronger effect = lower value 0.985 | S. cerevisiae deletion strains, locus YEL061C, strain CIN8 (second series), stronger effect = lower value 0.974 | S. cerevisiae deletion strains, locus YER015W, strain faa2, stronger effect = lower value 0.972 | S. cerevisiae deletion strains, locus YER016W, strain bim1, stronger effect = lower value 0.981 | S. cerevisiae deletion strains, locus YER111C, strain swi4, stronger effect = lower value 0.979 | S. cerevisiae deletion strains, locus YER155C, strain BEM2 (second series), stronger effect = lower value 0.969 | S. cerevisiae deletion strains, locus YFR010W, strain ubp6, stronger effect = lower value 0.966 | S. cerevisiae deletion strains, locus YGL167C, strain pmr1, stronger effect = lower value 0.986 | S. cerevisiae deletion strains, locus YGL173C, strain kem1, stronger effect = lower value 0.959 | S. cerevisiae deletion strains, locus YGL227W, strain vid30, stronger effect = lower value 0.976 | S. cerevisiae deletion strains, locus YGL240W, strain doc1, stronger effect = lower value 0.972 | S. cerevisiae deletion strains, locus YGL253W, strain hxk2, stronger effect = lower value 0.986 | S. cerevisiae deletion strains, locus YHR013C, strain ard1, stronger effect = lower value 0.973 | S. cerevisiae deletion strains, locus YHR027C, strain rpn1, stronger effect = lower value 0.964 | [2] 0.972 | S. cerevisiae deletion strains, locus YHR079C, strain IRE1, stronger effect = lower value 0.974 | S. cerevisiae deletion strains, locus YHR142W, strain chs7, stronger effect = lower value 0.981 | S. cerevisiae deletion strains, locus YJL092W, strain hpr5, stronger effect = lower value 0.994 | S. cerevisiae deletion strains, locus YJL095W, strain BCK1 (second series), stronger effect = lower value 0.977 | S. cerevisiae deletion strains, locus YJL095W, strain BCK1, stronger effect = lower value 1.02 | S. cerevisiae deletion strains, locus YJL115W, strain asf1, stronger effect = lower value 0.975 | S. cerevisiae deletion strains, locus YJL129C, strain trk1, stronger effect = lower value 0.999 | S. cerevisiae deletion strains, locus YJL154C, strain vps35, stronger effect = lower value 0.97 | S. cerevisiae deletion strains, locus YJL164C, strain tpk1, stronger effect = lower value 0.998 | S. cerevisiae deletion strains, locus YJL166W, strain qcr8, stronger effect = lower value 0.974 | [3] 0.983 | S. cerevisiae deletion strains, locus YJR066W, strain TOR1, stronger effect = lower value 0.923 | S. cerevisiae deletion strains, locus YKL160W, strain elf1, stronger effect = lower value 0.992 | S. cerevisiae deletion strains, locus YKR026C, strain gcn3, stronger effect = lower value 0.993 | S. cerevisiae deletion strains, locus YKR091W, strain srl3, stronger effect = lower value 0.984 | S. cerevisiae deletion strains, locus YLL001W, strain dnm1, stronger effect = lower value 0.998 | S. cerevisiae deletion strains, locus YLL026W, stronger effect = lower value 0.964 | S. cerevisiae deletion strains, locus YLL041C, strain sdh2, stronger effect = lower value 0.981 | S. cerevisiae deletion strains, locus YLR027C, strain aat2, stronger effect = lower value 0.977 | S. cerevisiae deletion strains, locus YLR113W, strain HOG1, stronger effect = lower value 1.01 | S. cerevisiae deletion strains, locus YLR221C, strain rsa3, stronger effect = lower value 0.991 | S. cerevisiae deletion strains, locus YLR258W, strain gsy2, stronger effect = lower value 0.987 | S. cerevisiae deletion strains, locus YLR262C, strain YPT6 (second series), stronger effect = lower value 0.962 | S. cerevisiae deletion strains, locus YLR320W, strain mms22, stronger effect = lower value 0.985 | S. cerevisiae deletion strains, locus YLR342W, strain FKS1, stronger effect = lower value 0.985 | S. cerevisiae deletion strains, locus YLR357W, strain rsc2, stronger effect = lower value 1.01 | S. cerevisiae deletion strains, locus YLR370C, strain arc18, stronger effect = lower value 0.973 | S. cerevisiae deletion strains, locus YLR384C, strain iki3, stronger effect = lower value 0.975 | S. cerevisiae deletion strains, locus YML120C, strain ndi1, stronger effect = lower value 0.987 | S. cerevisiae deletion strains, locus YMR058W, strain fet3, stronger effect = lower value 0.974 | S. cerevisiae deletion strains, locus YMR125W, strain sto1, stronger effect = lower value 0.979 | S. cerevisiae deletion strains, locus YMR129W, stronger effect = lower value 0.995 | S. cerevisiae deletion strains, locus YMR205C, strain PFK2, stronger effect = lower value 0.968 | S. cerevisiae deletion strains, locus YMR231W, strain pep5, stronger effect = lower value 0.991 | S. cerevisiae deletion strains, locus YNL071W, strain lat1, stronger effect = lower value 0.985 | S. cerevisiae deletion strains, locus YNL183C, strain NPR1, stronger effect = lower value 0.935 | S. cerevisiae deletion strains, locus YNL209W, strain ssb2, stronger effect = lower value 0.977 | S. cerevisiae deletion strains, locus YNL248C, strain rpa49, stronger effect = lower value 0.986 | S. cerevisiae deletion strains, locus YNL322C, strain KRE1 (second series), stronger effect = lower value 0.966 | S. cerevisiae deletion strains, locus YNR049C, strain mso1, stronger effect = lower value 0.976 | S. cerevisiae deletion strains, locus YOR001W, strain rrp6, stronger effect = lower value 0.977 | S. cerevisiae deletion strains, locus YOR070C, strain gyp1, stronger effect = lower value 0.978 | S. cerevisiae deletion strains, locus YOR080W, strain dia2, stronger effect = lower value 0.974 | S. cerevisiae deletion strains, locus YOR083W, strain WHI5, stronger effect = lower value 0.98 | S. cerevisiae deletion strains, locus YOR106W, strain vam3, stronger effect = lower value 0.979 | S. cerevisiae deletion strains, locus YOR231W, strain MKK1, stronger effect = lower value 0.99 | S. cerevisiae deletion strains, locus YOR265W, strain rbl2, stronger effect = lower value 0.973 | S. cerevisiae deletion strains, locus YOR270C, strain vph1, stronger effect = lower value 0.996 | S. cerevisiae deletion strains, locus YOR290C, strain snf2, stronger effect = lower value 0.976 | S. cerevisiae deletion strains, locus YPL051W, strain arl3, stronger effect = lower value 0.988 | S. cerevisiae deletion strains, locus YPL078C, strain atp4, stronger effect = lower value 0.98 | S. cerevisiae deletion strains, locus YPL106C, strain sse1, stronger effect = lower value 0.916 | S. cerevisiae deletion strains, locus YPL240C, strain hsp82, stronger effect = lower value 0.982 | S. cerevisiae deletion strains, locus YPL256C, strain CLN2, stronger effect = lower value 0.93

CC(OCc1ccccc1)C(NC(=O)OC(C)(C)C)C(N)=O (stereo not drawn)
inactive: [4] 0.998 | S. cerevisiae deletion strains, locus YBR229C, strain ROT2, stronger effect = lower value 0.994 | [1] 0.993 | S. cerevisiae deletion strains, locus YDL101C, strain DUN1, stronger effect = lower value 0.993 | S. cerevisiae deletion strains, locus YDL134C, strain PPH21, stronger effect = lower value 0.994 | [5] 0.985 | S. cerevisiae deletion strains, locus YEL061C, strain CIN8, stronger effect = lower value 0.988 | [6] 0.997 | [2] 0.903 | S. cerevisiae deletion strains, locus YHR087W, strain rtc3, stronger effect = lower value 0.988 | [3] 1 | S. cerevisiae deletion strains, locus YJR043C, strain POL32, stronger effect = lower value 0.974 | [7] 1.02 | S. cerevisiae deletion strains, locus YLR039C, strain RIC1, stronger effect = lower value 0.977 | S. cerevisiae deletion strains, locus YLR058C, strain SHM2 (second series), stronger effect = lower value 1 | S. cerevisiae deletion strains, locus YLR085C, strain ARP6, stronger effect = lower value 1.02 | S. cerevisiae deletion strains, locus YLR262C, strain YPT6, stronger effect = lower value 0.864 | S. cerevisiae deletion strains, locus YML094W, strain GIM5, stronger effect = lower value 1.04 | S. cerevisiae deletion strains, locus YMR219W, strain ESC1, stronger effect = lower value 0.991 | [8] 0.976 | [9] 1.07 | S. cerevisiae deletion strains, locus YNL153C, strain GIM3, stronger effect = lower value 0.998 | S. cerevisiae deletion strains, locus YNL298W, strain CLA4 (second series), stronger effect = lower value 0.974 | [10] 0.985 | S. cerevisiae deletion strains, locus YNR030W, strain Alg12, stronger effect = lower value 0.961 | [11] 1.02 | [12] 1 | S. cerevisiae deletion strains, locus YPR135W, strain CTF4, stronger effect = lower value 0.9 | S. cerevisiae strains, strain wild type, stronger effect = lower value 0.971

COc1cc(-c2ccc(=O)[nH]n2)ccc1OC(F)F
inactive: [13] 0.975 | [14] 1.01 | [15] 0.997 | [16] 1 | [6] 1.01 | [7] 1 | [9] 0.995 | S. cerevisiae deletion strains, locus YNL128W, strain TEP1, stronger effect = lower value 1.01 | [17] 1.03 | [18] 0.994 | [19] 1.01 | [10] 0.997 | [20] 1.02 | [11] 1.02 | [12] 1

Cn1ccnc1
inactive: [4] 1.01 | [13] 1.01 | [14] 1 | [5] 1 | [15] 1.01 | [16] 1 | [6] 1.01 | [8] 1.01 | [9] 1 | [17] 1 | [18] 1 | [19] 1.01 | [20] 1.02 | [11] 1

Reference: PubChem BioAssay AID1159580 (chemical genetic matrix, 2015)
